The nature of test [1]: ACEA_ER_80hr: ACEA Biosciences xCELLigence Real-Time Cell Analysis on Estrogen Receptor Agonism for Proliferation (AID 2282667; active = hit-call score of the fitted dose curve at least 0.9, where 1 is the maximum). To be noted: T47D proliferation, impedance (xCELLigence), 80 h. Put shortly: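 T47D human breast cells were seeded on electrode plates, monitored overnight, then exposed continuously to compounds in eight-point 1:4 dilutions from 100 uM (max 0.5% DMSO). Impedance-based growth was read at 80 h, fitted upward relative to DMSO.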

Test [2] is described as follows: ATG_CRE_CIS: Attagene CIS-FACTORIAL HepG2 Assay for human cAMP Responsive Element (CRE) binding protein 3 (AID 2282926). To be noted: HepG2 CRE cis-reporter, Attagene multiplexed mRNA; actives raise or lower the signal. The procedure, abridged:
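HepG2 cells transiently transfected with a multiplexed reporter library (CRE-driven unit among them) were dosed for 24 h. Reporter mRNA was quantified by RT-PCR, fluorescent labelling, HpaI digestion and capillary electrophoresis, with bidirectional fitting against DMSO baseline.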

Test [3] addresses CCAAT/enhancer-binding protein beta (Homo sapiens) (UniProt P17676). The test is described as follows: ATG_C_EBP_CIS: Attagene CIS-FACTORIAL HepG2 Assay for human CCAAT/Enhancer Binding Protein (C/EBP) beta (AID 2282927). To be noted: HepG2 Attagene cis-factorial transcription factor reporter; actives raise or lower the signal. Put shortly:
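Endogenous transcription factor activity in human liver HepG2 cells is inferred from induction of a CEBPB-linked reporter mRNA. Exposure lasts 24 h; activity is fitted in both directions relative to DMSO.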

Test [4] can be described thus: ATG_CMV_CIS: Attagene CIS-FACTORIAL HepG2 Assay for human CMV (Internal Marker) (AID 2282928).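 Also: endpoint acts as a background internal control marker rather than a target.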 Conditions: HepG2 CMV promoter reporter, transcription factor profiling; actives raise or lower the signal. The procedure, abridged: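 Cell system: HepG2, transiently transfected multiple reporter units under cis promoters. Exposure: 24 h. Detection: RT-PCR, FAM labeling, HpaI digestion, capillary electrophoresis. Analysis: bidirectional, DMSO baseline.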

A short description of test [5]: ATG_AP_1_CIS: Attagene CIS-FACTORIAL HepG2 Assay for human Activator Protein 1 (AP-1) (AID 2282931). Conditions: HepG2 Attagene cis-factorial AP-1 reporter mRNA; actives raise or lower the signal. The procedure, abridged:
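Multiplexed HepG2 reporter assay, 24 h dosing. mRNA induction detected by RT-PCR plus capillary electrophoresis. Activity fitted in both directions against DMSO.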

Test [6] in a line: ATG_AP_2_CIS: Attagene CIS-FACTORIAL HepG2 Assay for human Activator Protein 2 (AP-2) (AID 2282932). To be noted: HepG2 AP-2 cis-reporter, Attagene transcription factor profiling; actives raise or lower the signal. Put shortly: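 HepG2, transient MRTU transfection, cis-regulated reporters; 24 h compound exposure; RNA isolated, RT-PCR, 6-FAM labelling, HpaI digest, CE fluorescence. DMSO = negative control/baseline, bidirectional fit.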

A short description of test [7]: ATG_BRE_CIS: Attagene CIS-FACTORIAL HepG2 Assay for human Bone Morphogenetic Protein (BMP) Response Element (BRE) (AID 2282933). To be noted: HepG2 BMP response element reporter, Attagene transcription factor profiling; actives raise or lower the signal. Put shortly:
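HepG2 cells transiently transfected with multiplexed cis-element reporter units were dosed with chemical for 24 h. Reporter mRNA was measured by RT-PCR with fluorescent labelling, HpaI digestion and capillary electrophoresis; bidirectional fitting relative to DMSO.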

Test [8] has as its target Retinoic acid receptor alpha (Homo sapiens) (UniProt P10276). Kind of test: ATG_DR5_RAR_CIS: Attagene CIS-FACTORIAL HepG2 Assay for human Retinoic Acid Receptor Alpha (RARE), DR5 submotif (AID 2282934).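 As to AC50: reporter responds to endogenous RAR alpha beta and gamma in HepG2 not RARA alone.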 To be noted: HepG2 Attagene cis-factorial RARE DR5 reporter, mRNA; actives raise or lower the signal. Put shortly: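 Transient MRTU transfection of HepG2; 24 h compound treatment; TriZol RNA, oligo(dT) RT, PCR, FAM labelling, capillary electrophoresis. Bidirectional fit vs DMSO. Endogenous TF activity at DR5 RARE.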

Test [9] deals with Transcription factor E2F1 (Homo sapiens) (UniProt Q01094). Kind of test: ATG_E2F_CIS: Attagene CIS-FACTORIAL HepG2 Assay for human E2F Transcription Factor 1 (AID 2282935). To be noted: HepG2 Attagene cis-reporter, E2F reporter RNA transcripts; actives raise or lower the signal. Put shortly: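 Cis-element reporter mRNA induction in transiently transfected HepG2, 24 h exposure. Activity fitted in both directions relative to DMSO negative control.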
Chain of Transcription factor E2F1 (Homo sapiens) (Q01094 whole entry, looked up): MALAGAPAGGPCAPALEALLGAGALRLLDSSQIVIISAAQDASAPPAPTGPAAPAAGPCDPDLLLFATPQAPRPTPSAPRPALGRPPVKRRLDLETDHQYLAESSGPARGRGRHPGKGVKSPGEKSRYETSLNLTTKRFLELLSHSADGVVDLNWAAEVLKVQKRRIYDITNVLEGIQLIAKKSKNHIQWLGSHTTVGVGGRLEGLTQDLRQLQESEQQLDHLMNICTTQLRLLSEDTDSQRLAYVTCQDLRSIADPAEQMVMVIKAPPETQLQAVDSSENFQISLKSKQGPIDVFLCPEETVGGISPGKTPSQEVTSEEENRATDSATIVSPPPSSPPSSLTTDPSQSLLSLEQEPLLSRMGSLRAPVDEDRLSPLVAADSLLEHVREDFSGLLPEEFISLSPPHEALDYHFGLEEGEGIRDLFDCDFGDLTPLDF

The nature of test [10]: ATG_E_Box_CIS: Attagene CIS-FACTORIAL HepG2 Assay for human Enhancer Box (E-box) (AID 2282936). Conditions: HepG2 E-box cis-reporter transcription, actives raise or lower the signal. The procedure, abridged: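 Cells: HepG2 (human liver), transient MRTU transfection. Exposure 24 h. RNA → oligo(dT) RT → PCR → 6-FAM label → HpaI → CE. Activity fitted both directions relative to DMSO.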

Test [11] in a line: ATG_EGR_CIS: Attagene CIS-FACTORIAL HepG2 Assay for human Early Growth Response 1 (EGR1) (AID 2282938). Conditions: HepG2 Attagene CIS-FACTORIAL EGR reporter mRNA; actives raise or lower the signal. The procedure, abridged:
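Activity is taken as induction or loss of reporter mRNA versus DMSO, fitted bidirectionally. Transcripts from cis-regulated reporter units in transiently transfected HepG2 were measured after 24 h by RT-PCR with capillary electrophoresis.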

The nature of test [12]: ATG_M_19_CIS: Attagene CIS-FACTORIAL HepG2 Assay for M19 Transcription Factor (Internal Marker) (AID 2282939). Conditions: HepG2 Attagene CIS-FACTORIAL M19 internal marker reporter; actives raise or lower the signal. Put shortly: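 HepG2 cells transiently transfected with cis-regulated multiple reporter transcription units were dosed for 24 h; reporter mRNA was quantified by RT-PCR, 6-FAM primer-extension labelling, HpaI digestion and capillary electrophoresis, with bidirectional fitting against DMSO baseline.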

Test [13] can be described thus: ATG_ERE_CIS: Attagene CIS-FACTORIAL HepG2 Assay for Estrogen Response Element (ERE) (AID 2282940). To be noted: HepG2 ERE cis-reporter, Attagene RNA transcript; actives raise or lower the signal. Put shortly: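 HepG2 cells transiently transfected with cis-promoter-driven multiplexed reporter transcription units report endogenous TF activity. After 24 h compound exposure, reporter mRNA is quantified by RT-PCR with capillary electrophoresis fluorescence; bidirectional fitting versus DMSO baseline.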

The nature of test [14]: ATG_Ets_CIS: Attagene CIS-FACTORIAL HepG2 Assay for human Erythroblast Transformation Specific (ETS) (AID 2282941). To be noted: HepG2 ETS cis-reporter transcription, actives raise or lower the signal. Put shortly:
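After transient cis-reporter transfection, HepG2 cells receive test chemical for 24 h. Reporter mRNA levels, measured by RT-PCR and capillary electrophoresis fluorescence, are analysed bidirectionally relative to the DMSO baseline.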

For test [15], the target named is Hepatocyte nuclear factor 3-beta (Homo sapiens) (UniProt Q9Y261). The test is described as follows: ATG_FoxA2_CIS: Attagene CIS-FACTORIAL HepG2 Assay for human Forkhead box A2 (FOXA2) (AID 2282942). To be noted: HepG2 cis-reporter transcription factor activity, 24 h; actives raise or lower the signal. Put shortly:
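Reporter transcript induction is measured by fluorescence after capillary electrophoresis of RT-PCR products from HepG2 cells exposed 24 h. Cis-regulated reporter units report endogenous factor activity; curves fitted both directions against DMSO.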

A short description of test [16]: ATG_FoxO_CIS: Attagene CIS-FACTORIAL HepG2 Assay for human Forkhead box O (FoxO) (AID 2282943). To be noted: HepG2 Attagene cis-reporter, FoxO element, mRNA; actives raise or lower the signal. Put shortly: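 HepG2, transient MRTU transfection (cis element, endogenous TFs). Dose 24 h. TriZol RNA → oligo(dT) RT → PCR → 6-FAM primer extension → HpaI cut → CE. Gain/loss vs DMSO.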

The nature of test [17]: ATG_GATA_CIS: Attagene CIS-FACTORIAL HepG2 Assay for human GATA Binding Protein (AID 2282944). To be noted: HepG2 GATA cis-element reporter, Attagene multiplex mRNA; actives raise or lower the signal. The procedure, abridged:
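HepG2 cells transiently transfected with multiplexed cis-element reporter units reflecting endogenous transcription factor activity; reporter mRNA measured after 24 h dosing by RT-PCR, 6-FAM labeling, HpaI digestion and capillary electrophoresis. Bidirectional fitting versus DMSO baseline.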

The target in test [18] is Aryl hydrocarbon receptor (Homo sapiens) (UniProt P35869). The test is described as follows: ATG_Ahr_CIS: Attagene CIS-FACTORIAL HepG2 Assay for human Aryl Hydrocarbon Receptor (Ahr) (AID 2282930). To be noted: HepG2 AhR cis-factorial reporter transcription; actives raise or lower the signal. The procedure, abridged: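 Transient MRTU transfection of HepG2 → 24 h compound exposure → total RNA, oligo(dT) RT → PCR, 6-FAM extension, HpaI cut → CE fluorescence. DMSO = baseline; bidirectional curve fit.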
Chain of Aryl hydrocarbon receptor (Homo sapiens) (P35869 whole entry, looked up): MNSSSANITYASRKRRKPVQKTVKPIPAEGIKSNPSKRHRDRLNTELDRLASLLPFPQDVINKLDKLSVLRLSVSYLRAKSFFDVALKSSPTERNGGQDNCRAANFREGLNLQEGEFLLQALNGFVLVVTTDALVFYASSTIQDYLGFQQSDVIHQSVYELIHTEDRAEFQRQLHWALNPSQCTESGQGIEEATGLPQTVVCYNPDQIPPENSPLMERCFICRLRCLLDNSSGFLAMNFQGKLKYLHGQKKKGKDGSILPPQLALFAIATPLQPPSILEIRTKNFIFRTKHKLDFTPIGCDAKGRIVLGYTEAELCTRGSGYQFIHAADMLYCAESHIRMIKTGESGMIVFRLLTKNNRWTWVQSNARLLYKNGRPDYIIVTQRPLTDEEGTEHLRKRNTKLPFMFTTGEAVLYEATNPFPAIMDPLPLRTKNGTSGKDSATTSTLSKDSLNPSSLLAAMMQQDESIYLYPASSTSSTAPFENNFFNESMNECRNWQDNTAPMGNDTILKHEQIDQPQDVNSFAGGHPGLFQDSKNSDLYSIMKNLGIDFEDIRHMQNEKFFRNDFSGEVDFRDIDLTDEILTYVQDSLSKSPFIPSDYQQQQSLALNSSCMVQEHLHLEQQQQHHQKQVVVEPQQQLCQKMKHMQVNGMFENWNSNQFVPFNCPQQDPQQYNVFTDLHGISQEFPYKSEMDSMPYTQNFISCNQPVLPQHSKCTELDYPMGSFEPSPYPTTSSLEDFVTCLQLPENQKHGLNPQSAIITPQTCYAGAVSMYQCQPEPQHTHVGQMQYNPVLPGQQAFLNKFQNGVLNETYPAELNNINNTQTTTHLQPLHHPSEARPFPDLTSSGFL

Test [19] in a line: ATG_M_61_CIS: Attagene CIS-FACTORIAL HepG2 Assay for M61 Transcription Factor (Internal Marker) (AID 2282937). To be noted: HepG2 Attagene CIS-FACTORIAL M61 internal marker reporter; actives raise or lower the signal. Put shortly:
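Endogenous transcription factor activity in HepG2 is read through transiently transfected cis-element reporter units. After 24 h dosing, RNA undergoes reverse transcription, PCR and primer extension with 6-FAM before capillary electrophoresis; DMSO-referenced bidirectional fit.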

A short description of test [20]: ATG_DR4_LXR_CIS: Attagene CIS-FACTORIAL HepG2 Assay for human Liver X Receptor (LXR), DR4 submotif (AID 2282929). Conditions: HepG2 Attagene DR4 cis-reporter, mRNA transcription; actives raise or lower the signal. Put shortly: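 Fluorescence intensity of labelled reporter cDNA fragments, separated by capillary electrophoresis, gives the signal. HepG2 cells bearing cis-regulated reporter constructs were treated 24 h; activity fitted bidirectionally relative to DMSO negative control.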

Records with an inconclusive call do not appear. The source made the active and inactive calls. The calls were made as follows, unless noted: active = hit-call score of the fitted dose curve at least 0.9, where 1 is the maximum; inactive = score below 0.9.

Chain of Hepatocyte nuclear factor 3-beta (Homo sapiens) (Q9Y261 whole entry, looked up): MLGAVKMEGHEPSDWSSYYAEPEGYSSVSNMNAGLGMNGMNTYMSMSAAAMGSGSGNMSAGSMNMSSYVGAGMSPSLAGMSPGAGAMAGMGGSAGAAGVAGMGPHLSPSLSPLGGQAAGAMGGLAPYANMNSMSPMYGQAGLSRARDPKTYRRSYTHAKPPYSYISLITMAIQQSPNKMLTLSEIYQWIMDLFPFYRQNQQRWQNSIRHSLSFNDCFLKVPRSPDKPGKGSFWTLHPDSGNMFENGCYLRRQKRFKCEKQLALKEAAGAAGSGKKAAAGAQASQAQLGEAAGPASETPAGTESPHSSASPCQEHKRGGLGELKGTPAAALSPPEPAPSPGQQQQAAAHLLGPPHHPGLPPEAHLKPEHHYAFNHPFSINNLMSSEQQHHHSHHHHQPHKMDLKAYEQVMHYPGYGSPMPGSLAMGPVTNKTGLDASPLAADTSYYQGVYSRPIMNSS
Chain of CCAAT/enhancer-binding protein beta (Homo sapiens) (P17676 whole entry, looked up): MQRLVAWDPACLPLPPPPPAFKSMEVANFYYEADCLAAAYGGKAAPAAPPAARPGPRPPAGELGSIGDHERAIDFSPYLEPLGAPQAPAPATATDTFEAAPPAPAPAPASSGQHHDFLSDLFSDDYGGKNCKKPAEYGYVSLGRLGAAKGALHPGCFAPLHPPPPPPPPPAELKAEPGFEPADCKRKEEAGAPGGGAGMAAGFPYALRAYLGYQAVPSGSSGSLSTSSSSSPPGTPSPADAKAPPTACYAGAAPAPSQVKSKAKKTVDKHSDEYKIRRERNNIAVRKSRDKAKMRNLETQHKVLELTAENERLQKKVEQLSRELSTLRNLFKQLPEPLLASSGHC
Chain of Retinoic acid receptor alpha (Homo sapiens) (P10276 whole entry, looked up): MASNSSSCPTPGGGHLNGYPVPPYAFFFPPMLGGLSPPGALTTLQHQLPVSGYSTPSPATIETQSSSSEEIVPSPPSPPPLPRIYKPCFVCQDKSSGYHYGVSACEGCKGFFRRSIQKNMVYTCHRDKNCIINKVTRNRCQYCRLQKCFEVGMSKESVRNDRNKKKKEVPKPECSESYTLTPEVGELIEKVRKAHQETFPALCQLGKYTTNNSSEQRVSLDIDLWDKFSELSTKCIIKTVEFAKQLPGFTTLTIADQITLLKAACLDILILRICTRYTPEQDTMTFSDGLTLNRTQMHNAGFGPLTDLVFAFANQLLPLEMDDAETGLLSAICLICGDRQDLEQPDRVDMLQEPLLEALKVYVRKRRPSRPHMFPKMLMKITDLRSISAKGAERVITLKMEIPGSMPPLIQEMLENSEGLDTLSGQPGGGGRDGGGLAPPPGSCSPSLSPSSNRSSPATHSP

With `CCc1cc(Cc2cc(CC)c(N)c(CC)c2)cc(CC)c1N`, the result in test [1], in test [3], in test [6], in test [7], in [11] and in test [12] was inactive. In addition, the compound was called inactive in test [13] and in [14]. Further, the half-maximal activity concentration (AC50) in [2] is 33.4 µM (active); in test [4], 6.64 µM (active); in test [5], 23.6 µM (active); in test [8], 2.96 µM (active); in test [9], 54.4 µM (active); in [10], 9.07 µM (active). Moreover, the half-maximal activity concentration (AC50) in test [15] is 33.4 µM (active); in [16] it was 58.8 µM (active).
As for `O=c1[nH]cccc1O`, the call in test [1], in [2], in test [3], in test [4], in test [6] and in test [7] was inactive. Further, the outcome in test [8], in test [9], in test [10], in test [11], in test [12] and in test [13] was inactive. The compound was called inactive in test [14], in [15], in [16] and in test [17].
For the compound `CCCCC(CC)COC(=O)c1ccc(N(C)C)cc1` (stereo not given), the outcome in test [1], in test [2], in test [3], in test [18], in test [6] and in test [8] was inactive. Also, the outcome in [9], in test [10], in test [19], in test [11], in [14] and in [15] was inactive. The result in test [16] and in test [17] was inactive. In addition, the AC50 in test [4] was 53.9 µM (active); in test [5], 61.7 µM (active); in [7], 46.7 µM (active).
In the case of `CC(C)(C)c1cc(CCC(=O)OCC(COC(=O)CCc2cc(C(C)(C)C)c(O)c(C(C)(C)C)c2)(COC(=O)CCc2cc(C(C)(C)C)c(O)c(C(C)(C)C)c2)COC(=O)CCc2cc(C(C)(C)C)c(O)c(C(C)(C)C)c2)cc(C(C)(C)C)c1O`, the concentration at half-maximal activity (AC50) in test [1] was 0.173 µM (active). Besides, the call in test [2], in test [3], in test [4], in test [18], in [7] and in test [8] was inactive. In addition, the compound was classed as inactive in test [9], in test [10], in [11], in [14], in test [15] and in [16]. Besides, the outcome in test [17] was inactive.
With `O=C1c2c(O)ccc(Nc3ccc(CCO)cc3)c2C(=O)c2c([N+](=O)[O-])ccc(O)c21`, the compound was classed as inactive in test [1], in test [2], in test [3], in test [7], in test [8] and in [9]. Also, the result in [10], in test [19], in test [11], in [12], in test [13] and in [14] was inactive. The result in test [15] and in [16] was inactive. The AC50 in test [4] is 12 µM (active); in [5], 17.7 µM (active).
`CCOC(=O)C1CC(=O)C(=C(O)C2CC2)C(=O)C1` (stereo not given): the call in test [1], in [2], in test [3], in test [4], in test [20] and in [7] was inactive. Further, the call in test [8], in test [9], in [10], in [11], in [12] and in test [14] was inactive. Besides, the call in test [15], in [16] and in test [17] was inactive.
With `CNS(=O)(=O)C(F)(F)C(F)(F)C(F)(F)C(F)(F)C(F)(F)C(F)(F)C(F)(F)C(F)(F)F`, the call in test [1], in [2], in test [3], in test [4], in test [18] and in test [6] was inactive. Further, the outcome in test [7], in test [8], in [9], in test [10], in [11] and in test [12] was inactive. Also, the outcome in [14], in [15] and in [16] was inactive. In addition, the AC50 in test [5] is 13.7 µM (active).

For the origin of these results see PubChem BioAssay (EPA / NIEHS).
